Here are results for 5 compounds from PubChem BioAssay (NCI).

What all share (experiment): NCI-60 one-dose screen, 48 h (100 = growth as untreated, 0 = no growth, -100 = all killed)
One assay concerns NCI-H226 lung. Conditions: 10 µM.
The subject of another assay is NCI-H322M lung. To be noted: 10 µM.
Another assay has as its system HOP-62 NSCLC. Conditions: 10 µM.
A further assay has as its system NCI-H460 lung. Conditions: 10 µM.
In a further assay the test system is A549/ATCC NSCLC. To be noted: 10 µM.
The test system of the next assay is 786-0 renal. Conditions: 10 µM.
A further assay deals with DU-145 prostate. Conditions: 10 µM.
The test system of another assay is SF-268 CNS. To be noted: 10 µM.
A further assay deals with SF-295 CNS. To be noted: 10 µM.
A further assay relates to SF-539 CNS. To be noted: 10 µM.
The subject of the next assay is HCT-15 colon. To be noted: 10 µM.
The next assay deals with HT29 colon. Conditions: 10 µM.
The test system of the next assay is SNB-75 CNS. Conditions: 10 µM.
The test system of the next assay is SNB-19 CNS. To be noted: 10 µM.
The test system of another assay is PC-3 prostate. Conditions: 10 µM.
The subject of another assay is EKVX NSCLC. Conditions: 10 µM.
For another assay, the system named is UO-31 renal. To be noted: 10 µM.
The next assay has as its system ACHN renal. To be noted: 10 µM.
In a further assay the test system is HL-60(TB) leukemia. To be noted: 10 µM unless noted.
A further assay deals with MOLT-4 leukemia. To be noted: 10 µM.

Where “and” joins values, the source holds several entries; their conditions need not be identical. Identical values can stand only once. About 83,000 compounds went through this panel and 20% of them were active in at least one assay; those are over-represented in the sample as a whole.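 Compound tested at a single concentration for 48 hours in 96-well plates; a percent growth value below 10 was scored as active.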 Some structures have more than one record in an assay (separate samples or runs), and their calls can disagree. Calls of active or inactive are those of the source.

With `C/C=C/CC(C)C(O)[C@H](NC(=O)[C@@H]1CCCN1C(=O)C(C)(C)NC(=O)CCCCCCCCC)C(=O)NC(C)(C)C(=O)N[C@@H](CCC(N)=O)C(=O)N[C@H](CCC(N)=O)C(=O)NC(C)(C)C(=O)NC(C)(C)C(=O)N[C@@H](CCC(N)=O)C(=O)N[C@H](CC(C)C)C(=O)N[C@H](CO)CC(C)C` (some centres undefined), the growth in the assay with NCI-H226 lung was 24.6% (inactive) and -36.3% (active); in the assay with NCI-H322M lung, 39.9% (inactive) and -7.7% (active); with HOP-62 NSCLC, 20.7% (inactive) and -41.7% (active); in the assay with NCI-H460 lung, 17.1% (inactive) and -70% (active); in the assay with A549/ATCC NSCLC, 49.3% (inactive) and 26.3% (inactive); in the assay with 786-0 renal it was 14.2% (inactive) and -83.8% (active). In addition, the growth in the assay on DU-145 prostate was -71% (active) and -43.1% (active); in the assay with SF-268 CNS it was -14.2% (active) and -46.2% (active); in the assay with SF-295 CNS it was -20.9% (active) and -75.3% (active); with SF-539 CNS it was -33.1% (active) and -100% (active); in the assay on HCT-15 colon it was 4.12% (active) and 4.44% (active); with HT29 colon, 4.29% (active) and 5.04% (active). For the same compound, the growth with SNB-75 CNS is -15.2% (active) and -83.2% (active); in the assay with SNB-19 CNS, 14.5% (inactive) and -95.4% (active); with PC-3 prostate, 15.8% (inactive) and -29.7% (active); in the assay on EKVX NSCLC, 22.6% (inactive) and -41.8% (active); in the assay on UO-31 renal it was 39.7% (inactive) and -38.5% (active); with ACHN renal, 43.7% (inactive) and -32% (active). Moreover, the growth is -52.1% (active) and -47.2% (active) with HL-60(TB) leukemia; -48.2% (active) and -23.8% (active) with MOLT-4 leukemia.
For the compound `CC1=C[C@H]2O[C@@H]3C[C@H]4OC(=O)/C=C\C=C\[C@H]([C@@H](C)O)OCC[C@@H](C)[C@H](O)C(=O)OC[C@@]2(CC1)[C@]4(C)[C@]31CO1`, the growth in the assay on NCI-H226 lung was -50.5% (active); in the assay with NCI-H322M lung, -19.5% (active); in the assay on HOP-62 NSCLC, -34.5% (active); with NCI-H460 lung, -5.9% (active); with A549/ATCC NSCLC, -21.1% (active); in the assay on 786-0 renal it was -43.3% (active). Further, the growth with DU-145 prostate is -18.4% (active); in the assay on SF-268 CNS, -0.597% (active); in the assay on SF-295 CNS, -38.8% (active); with SF-539 CNS it was -36.5% (active); in the assay on HCT-15 colon, -7.55% (active); in the assay with HT29 colon it was -27.8% (active). Besides, the growth with SNB-75 CNS was -48.3% (active); in the assay with SNB-19 CNS, -14.3% (active); in the assay on PC-3 prostate, -22.9% (active); with EKVX NSCLC, -28.5% (active); in the assay on UO-31 renal, -33.6% (active); with ACHN renal, -13.6% (active). For the same compound, the growth is -50.3% (active) with HL-60(TB) leukemia and -19.2% (active) with MOLT-4 leukemia.
In the case of `C[C@@H]1C[C@H]2C(=O)O[C@@H](C)C(NC(=O)[C@H](Cc3cc(F)cc(F)c3)NC(=O)Nc3ccc(OS(=O)(=O)F)cc3)C(=O)N3CCC[C@H]3C(=O)N3CCO[C@H](C)[C@H]3C(=O)N[C@@H](CO)C(=O)N2C1` (some centres undefined), the growth was -3.99% (active) with NCI-H226 lung; 54% (inactive) in the assay with NCI-H322M lung; 33% (inactive) with HOP-62 NSCLC; 17% (inactive) with NCI-H460 lung; 31% (inactive) with A549/ATCC NSCLC; 42.7% (inactive) with 786-0 renal. Besides, the growth was 28% (inactive) with DU-145 prostate; 33.2% (inactive) with SF-268 CNS; 11.4% (inactive) in the assay on SF-295 CNS; 39.5% (inactive) in the assay with SF-539 CNS; 82.9% (inactive) in the assay with HCT-15 colon; 34.6% (inactive) in the assay with HT29 colon. Besides, the growth with SNB-75 CNS is 34.4% (inactive); in the assay with SNB-19 CNS it was 24.2% (inactive); with PC-3 prostate it was 19.9% (inactive); in the assay on EKVX NSCLC, 34% (inactive); in the assay with UO-31 renal, 88.7% (inactive); with ACHN renal it was 93.5% (inactive). Also, the growth with HL-60(TB) leukemia is 13.3% (inactive); in the assay with MOLT-4 leukemia, 43.8% (inactive).
With `CC1=C2C(=C[C@@](C)(COC(=O)c3ccc(S(=O)(=O)F)cc3)[C@@H]2O)C(=O)[C@](C)(O)C12CC2`, the growth was -24.4% (active) in the assay on NCI-H226 lung; -5.82% (active) in the assay with NCI-H322M lung; -17.7% (active) in the assay on HOP-62 NSCLC; -33.3% (active) with NCI-H460 lung; -11% (active) in the assay with A549/ATCC NSCLC; -37.7% (active) in the assay with 786-0 renal. Moreover, the growth in the assay with DU-145 prostate was -20.4% (active); with SF-268 CNS it was -12% (active); in the assay with SF-295 CNS it was -5.19% (active); with SF-539 CNS, -67.8% (active); with HCT-15 colon it was -20.2% (active); with HT29 colon, -17.9% (active). Besides, the growth in the assay on SNB-75 CNS is -51.6% (active); with SNB-19 CNS it was 3.51% (active); with PC-3 prostate, -3.96% (active); in the assay on EKVX NSCLC it was -4.53% (active); in the assay on UO-31 renal, -21.4% (active); with ACHN renal, 0.0222% (active). Moreover, the growth with MOLT-4 leukemia was 10.2% (inactive).
As to `COc1cc(C)c(-c2ccc(OC)c(=O)cc2C)c(OC)c1OC`, the growth with NCI-H226 lung was 41.8% (inactive) and 98.4% (inactive); with NCI-H322M lung it was 46.5% (inactive) and 104% (inactive); with HOP-62 NSCLC, 31.5% (inactive) and 98.7% (inactive); in the assay on NCI-H460 lung it was 4.53% (active) and 103% (inactive); in the assay with A549/ATCC NSCLC, 17.6% (inactive) and 98.4% (inactive); in the assay on 786-0 renal, 37.8% (inactive) and 101% (inactive). Besides, the growth in the assay with DU-145 prostate was 13.3% (inactive) and 104% (inactive); in the assay with SF-268 CNS it was 37.5% (inactive) and 103% (inactive); in the assay with SF-295 CNS it was 6.39% (active) and 100% (inactive); with SF-539 CNS, -7.85% (active) and 94.9% (inactive); with HCT-15 colon it was 12% (inactive) and 101% (inactive); in the assay on HT29 colon, 4.37% (active) and 113% (inactive). The growth was 28.3% (inactive) and 93.6% (inactive) with SNB-75 CNS; 20.1% (inactive) and 96.6% (inactive) with SNB-19 CNS; 19% (inactive) and 95.8% (inactive) in the assay on PC-3 prostate; 36.6% (inactive) and 97.1% (inactive) in the assay on EKVX NSCLC; 47.5% (inactive) and 88.6% (inactive) in the assay with UO-31 renal; 31.9% (inactive) and 105% (inactive) in the assay with ACHN renal. Moreover, the growth is -24.6% (active) and 98.8% (inactive) in the assay with HL-60(TB) leukemia; 12.3% (inactive) and 102% (inactive) in the assay on MOLT-4 leukemia.
